Assay outcomes as filed in PubChem.
Shown are actives, neighbours in structure and some others; about 2.3% of the full set was active somewhere.
CHRM1 PAM: potentiates human M1 receptor response to acetylcholine. 0.088% of 360,000 active. P11229. CHO-K1 hM1, Fluo-8 calcium fluorescence, ACh EC20; 0% = ACh EC20, 100% = maximal ACh. activation, % at 3 µM. AID 588819; in the data active = activation above about 19%, passing the limit was not always enough
Target sequence (P11229 whole entry, looked up): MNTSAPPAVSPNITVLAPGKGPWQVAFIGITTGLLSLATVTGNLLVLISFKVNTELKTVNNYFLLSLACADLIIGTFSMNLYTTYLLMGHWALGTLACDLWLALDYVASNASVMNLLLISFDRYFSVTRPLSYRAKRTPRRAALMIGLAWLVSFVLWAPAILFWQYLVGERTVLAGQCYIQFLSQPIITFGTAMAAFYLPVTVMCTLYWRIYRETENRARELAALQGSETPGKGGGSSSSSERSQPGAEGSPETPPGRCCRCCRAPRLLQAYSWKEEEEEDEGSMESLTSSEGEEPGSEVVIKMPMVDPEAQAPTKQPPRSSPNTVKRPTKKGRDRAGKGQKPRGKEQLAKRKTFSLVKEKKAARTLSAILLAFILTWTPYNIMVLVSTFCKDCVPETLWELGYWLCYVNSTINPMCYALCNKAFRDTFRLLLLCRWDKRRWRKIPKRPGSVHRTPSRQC
CHRM1 agonist: activates human CHRM1 receptor; activation, % at 3 µM; CHO-K1 hM1, Fluo-8 calcium fluorescence, agonist mode; 0% DMSO, 100% acetylcholine EC100; 0.33% of 360,000 active; P11229;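 active = activation above the run's mean compound activation plus 3 SD, cut at about 16% in these data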;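 also: peak over basal fluorescence ratio within a 140 s kinetic read after compound addition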
M1 antag: antagonists of human M1 muscarinic receptor. CHO-K1 hM1, Fluo-8 calcium fluorescence, ACh EC80 antagonist. inhibition, % at 3 µM. 1.3% of 360,000 active. P11229;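 active = percent inhibition above its own plate's cutoff, namely the mean of that plate's compound wells plus 3 SD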;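 also: peak over basal fluorescence ratio during 140 s after agonist addition; 0% = ACh EC80 plus DMSO and 100% = DMSO alone without agonist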
CHO-K1 Ca PAM: counter-screen for M1 PAMs: effect in parental CHO-K1 cells; ATP EC20, Fluo-8 calcium fluorescence; 0% at ATP EC20, 100% at ATP max; activation, % at 3 µM; 0.02% of 360,000 active; AID 602247;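 active = activation above the run cutoff, the mean activation of all test compounds plus 3 SD, cut at about 40% in these data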;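 also: peak over basal fluorescence ratio in a 140 s read after ATP addition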
CHO-K1 Ca antag: nonselective inhibitor or artifact in parental CHO-K1 cells. ATP-induced calcium, Fluo-8 fluorescence. inhibition, % at 3 µM. 0.6% of 360,000 active. AID 602250;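 active = inhibition above a per-plate cutoff, the plate's mean sample inhibition plus 3 SD, cut at about 24% in these data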;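 also: 0% = DMSO plus EC80 ATP and 100% = DMSO alone without ATP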
M1 ag parental: counter-screen for M1 agonists: effect in parental CHO-K1 cells; Fluo-8 calcium fluorescence; scaled to maximal ATP response, vehicle zero; activation, % at 3 µM; 0.48% of 360,000 active; in the data active = activation above about 15%;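 also: untransfected CHO-K1 host cells lacking M1 receptor as counterscreen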
* = called active by the depositor; nt = not tested or not shown.

SMILES | CHRM1 PAM | CHRM1 agonist | M1 antag | CHO-K1 Ca PAM | CHO-K1 Ca antag | M1 ag parental
COc1ccc(S(=O)(=O)N2CCOCC2)cc1NC(=O)CO/N=C/c1ccccc1OC(F)F | 12.8 | -7.9 | -11.2 | 21.2 | 1.1 | 15.1*
Cc1ccc(C(C)C)c(OCc2nn(CC(=O)c3ccc(OC(F)F)cc3)c3[n+]2CCCCC3)c1 | -11.0 | -7.2 | 3.6 | 12.4 | -7.6 | -0.2
Cc1ccc(CNC(=O)[C@H](C)NC(=O)C2CCN(C(=O)[C@@H]3CCCN3C(=O)OC(C)(C)C)CC2)cc1 | -3.3 | -2.7 | 0.3 | -4.2 | -4.6 | -0.3
Cc1ncc(CN2CCCC(CCC(=O)NCc3ccc(F)c(F)c3)C2)s1 (stereo not drawn) | -3.1 | -13.4 | -1.8 | 7.7 | 1.1 | -0.5
O=C(NNC(=S)NC(=O)C12CC3CC(CC(C3)C1)C2)c1ccncc1 | -22.8 | 58.2* | 15.4 | -4.6 | 2.1 | 46.1*
C/C(=N\NC(=O)OC(C)(C)C)c1ccc(-n2ccnc2)cc1 | -2.2 | 0.3 | 9.2 | -5.0 | -1.1 | 0.9
COc1ccc(-n2c(C)cc(C(=O)COC(=O)c3ccc(O)cc3O)c2C)cc1 | -9.6 | -1.4 | 30.3 | -6.4 | -3.5 | 6.3
CN1CCN(C(=O)N2c3ccccc3C=Cc3ccccc32)CC1 | -23.5 | -4.8 | 93.6* | 2.5 | 1.3 | -0.1
O=C(O)C(c1ccccc1)C1(O)CC2CCC1C2 (stereo not drawn) | 4.3 | -4.3 | -7.9 | 18.7 | -22.3 | 0.8
Cc1ccc(CS(=O)Cc2ccc(C(=O)NCc3ccccc3Cl)o2)cc1 (stereo not drawn) | -12.8 | -4.5 | 39.4* | -14.4 | -1.8 | 0.2
CN(C(=O)CSc1nnc(C2CC2)n1-c1ccccc1)C1CCS(=O)(=O)C1 (stereo not drawn) | 19.2 | -1.0 | -8.1 | -13.5 | -8.3 | -0.7
Cc1ccc2c3c(cccc13)-c1ccccc1C2=O | 1.1 | -7.5 | -1.5 | 11.8 | -9.7 | 1.0
CCCOc1ccc(-c2c(C(=O)N/N=C/c3ccc(OCC)cc3)nnn2-c2nonc2N)cc1 | -5.3 | -4.7 | 7.2 | -12.4 | 25.7* | -0.5
Cc1cc(C)c(NC(=O)CN2CCN(c3ccccn3)CC2)c(C)c1 | 7.8 | -4.0 | -12.7 | 24.4 | -6.5 | 0.5
CC(C)NC(=O)C(Sc1ccccc1)c1ccccc1 (stereo not drawn) | 5.8 | -2.1 | 0.1 | -7.7 | 23.8* | -0.1
COc1ccccc1N(C)S(=O)(=O)c1ccc(C(=O)NCc2ccccc2CN2CCCC2)cc1 | -14.1 | -5.8 | 35.9* | 12.6 | -14.0 | 3.9
CCOC(=O)C1CCCN(C2=NC(=O)/C(=C/c3ccc(N(C)C)cc3)S2)C1 (stereo not drawn) | -1.5 | 24.4* | 2.0 | 0.6 | -6.4 | 7.2
COC1OC(COCc2ccccc2)C(N)C(OCc2ccccc2)C1OCc1ccccc1 (stereo not drawn) | -27.6 | -1.9 | 41.7* | 24.5 | -13.8 | 2.9
C=CCc1cc(Cl)ccc1OCCN(C)C | -19.0 | -7.1 | 25.2* | 28.4 | -15.6 | 1.7
O=C(Nc1ccccc1C(F)(F)F)N1CCN(C(c2ccccc2)c2ccccc2)CC1 | -24.9 | -6.0 | 44.4* | 12.3 | 1.1 | 0.5
CC(C)OC(=O)CSc1nc(Cc2ccccc2)nc2ccccc12 | 3.8 | -5.5 | -5.8 | 6.0 | -13.1 | -0.6
COC(=O)c1ccc(C(=O)N(C)C2CCCN(Cc3ccccc3F)C2)cc1 (stereo not drawn) | 6.8 | -9.5 | -12.0 | 7.0 | -9.7 | 0.1
Cc1cc(C)nc(N/N=C2/CCCC/C2=C\c2ccccc2)n1 | 1.7 | -6.2 | 2.0 | 21.5 | -14.1 | 0.3
O=Nc1c(O)n(Cc2c(Cl)cccc2Cl)c2ccccc12 | -0.7 | 36.2* | 6.5 | 16.1 | -10.2 | -0.3
Cc1cc(C)c(C)c(S(=O)(=O)N(C)C2CCN(C)CC2)c1C | 8.2 | -10.4 | -16.6 | 0.1 | -5.2 | 1.2
SMILES | CHRM1 PAM | CHRM1 agonist | M1 antag | CHO-K1 Ca PAM | CHO-K1 Ca antag | M1 ag parental
CCOC(=O)N1CCN(CC(=O)Nc2nccs2)CC1 | -1.9 | -2.7 | -3.2 | -1.2 | 8.3 | -0.3
Cc1nc2ccccc2cc1OCc1ccccc1 | -12.4 | -1.6 | 17.5* | 11.9 | 15.0 | 5.2
COCCN(C(=O)Nc1ccccc1OC)c1nc2ccccc2s1 | 0.1 | -3.7 | -2.0 | 2.6 | 6.6 | 0.4
CC(=O)Nc1ccc(S(=O)(=O)N2CCN=C2SCc2ccc([N+](=O)[O-])cc2)cc1 | -4.2 | 5.5 | 6.9 | -24.0 | 13.9 | 16.6*
Cc1ccc(C(C)C)c(OCCCn2ccnc2C)c1 | -29.6 | -8.9 | 100.5* | 12.4 | -10.0 | 1.3
CN(CC1COc2ccccc2O1)C(=O)c1cccc(S(=O)(=O)N2CCCC2)c1 (stereo not drawn) | 15.4 | -0.8 | -20.0 | 14.6 | -10.3 | 2.0
O=C(Cc1ccc(Br)cc1)Nc1ncc([N+](=O)[O-])s1 | -12.0 | 7.8 | 35.0 | -30.8 | 23.8* | 16.4*
O=C(c1ccco1)N1CCN(C(=O)c2ccc(Br)o2)CC1 | 6.5 | -4.0 | -11.6 | 16.3 | -3.7 | 0.8
CCN(CC)S(=O)(=O)c1cc(NC(=O)c2cc(-c3ccccn3)nc3ccccc23)ccc1C | -8.1 | -1.3 | 30.1 | 10.0 | -1.2 | 5.4
CCOC(=O)CSc1nc2c(sc(=S)n2-c2ccccc2OC)c(=O)n1Cc1ccco1 | -7.0 | -3.1 | 3.0 | -1.2 | 28.5* | 0.3
Nc1c(C(=O)NCc2ccc3c(c2)OCO3)nnn1CC(=O)Nc1ccc(Br)cc1 | 1.1 | -2.0 | 2.7 | 11.2 | -1.9 | 1.1
CC(C)C[C@H]1CNC(=O)C(=O)N1C[C@H]1CCCN1C[C@H](CC(C)C)N1C[C@H](Cc2ccccc2)N(CCc2ccccc2)C(=O)C1=O | 1.8 | -11.7 | -11.0 | -1.5 | 16.4 | 0.0
Cc1cccc(C)c1NC(=S)NC(=O)c1cccc(Cl)c1 | -9.3 | -8.3 | 6.8 | 12.5 | 1.4 | -0.1
Cc1ccc(CN2CCN(Cc3ccc(-n4cccn4)cc3)CC2CCO)cc1 (stereo not drawn) | 8.9 | -13.7 | -14.9 | 7.0 | -5.3 | 0.2
CCOc1ccccc1-c1ccc2nccn2c1 | -30.2 | -8.6 | 61.3* | -8.2 | -10.8 | 1.5
CC(=O)OC(/C(O)=C(\C#N)c1nc2ccccc2[nH]1)c1ccccc1 (stereo not drawn) | 6.3 | -0.8 | -10.6 | 12.4 | -15.0 | 2.7
Cc1cc(F)ccc1S(=O)(=O)N(CC(=O)N1CCOCC1)CC(=O)N1CCOCC1 | 4.5 | -1.9 | -12.5 | -1.1 | -10.7 | 0.9
